From PubChem BioAssay (NCI) come the findings set out here.

Assay [1] can be described thus: NCI Yeast Anticancer Drug Screen. Data for the rad50 strain (AID 155).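 Also: 0% = growth of vehicle-only cultures of the same strain.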 The following applies: S. cerevisiae rad50 strain growth inhibition, stronger effect = higher value. The gist of the method:
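A DNA repair-deficient yeast mutant serves as the test organism; compound-induced growth inhibition is calculated against vehicle-treated cells.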

Assay [2] can be described thus: NCI Yeast Anticancer Drug Screen. Data for the mec2-1 strain (AID 157). The following applies: S. cerevisiae mec2-1 strain, stronger effect = higher value. The gist of the method: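 Each compound was tested on mec2-1 yeast, a strain altered in DNA damage repair or cell cycle control. Growth inhibition is reported relative to vehicle.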
Assay [3] in a line: NCI Yeast Anticancer Drug Screen. Data for the sgs1 mgt1 strain (AID 161).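 Also: 0% = growth of cultures given vehicle only.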 Particulars: S. cerevisiae sgs1 mgt1 strain, stronger effect = higher value. The method in brief: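 Test agents were incubated with a DNA-repair-mutant yeast strain. Growth was then read and compared against vehicle-treated controls.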
Assay [4] in a line: NCI Yeast Anticancer Drug Screen. Data for the cln2 rad14 strain (AID 165).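 Also: 0% = growth equal to vehicle treated cultures.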 The following applies: S. cerevisiae cln2 rad14 strain, stronger effect = higher value. The method in brief:
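Test compounds were added to cln2 rad14 yeast cultures; inhibition of growth was then determined by comparison with vehicle treatment.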

Assay [5] in a line: NCI Yeast Anticancer Drug Screen. Data for the bub3 strain (AID 167). The following applies: S. cerevisiae bub3 mutant strain, stronger effect = higher value. The gist of the method: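 Inhibition values come from growth of compound-treated mutant yeast normalised to vehicle-treated controls.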
Assay [6] can be described thus: NCI Yeast Anticancer Drug Screen. Data for the mlh1 rad18 strain (AID 175). Particulars: S. cerevisiae mlh1 rad18 strain growth inhibition, stronger effect = higher value. The gist of the method: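 Inhibition values reflect reduced growth of mutant yeast versus vehicle-treated controls following compound exposure; the mutations affect DNA damage repair.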
Where [7] appears, read: at 5.0 µM (retest, dose inferred, filed as 0.5).
The mark [8] stands for this setting: at 50.0 µM (retest, dose inferred, filed as 5.0).

SMILES strings stand for the structures. Several values for one entry are separate records, joined by “and”; a condition that tells them apart may be missing. Equal values may be shown once. Compounds without any hit were thinned out: in the full panel of roughly 79,000, 15% have a hit. More than one record can exist for a structure, and the calls need not agree. Activity calls are given as the source filed them. Rule as the data show it: active = growth inhibition above about 70%; inactive = the rest.

Take `CC(=O)Oc1ccc2c(c1)Oc1cc(OC(C)=O)ccc1C21OC(=O)c2ccccc21`: the growth inhibition was 5% (inactive) in assay [1] (setting [7]); 5% (inactive) in assay [1] (setting [8]); 16.8% (inactive) and 98.2% (active) in assay [1] (at 50.0 µM); -3% (inactive) in assay [2] (setting [7]); 53% (inactive) in assay [2] (setting [8]); 19.5% (inactive) and 99.5% (active) in assay [2] (at 50.0 µM). Also, the growth inhibition is 3% (inactive) in assay [3] (setting [7]); 36% (inactive) in assay [3] (setting [8]); 30.9% (inactive) and 96.8% (active) in assay [3] (at 50.0 µM); 3% (inactive) in assay [4] (setting [7]); 54% (inactive) in assay [4] (setting [8]); 14.2% (inactive) and -25.1% (inactive) in assay [4] (at 50.0 µM). Further, the growth inhibition in assay [5] (setting [7]) is -1% (inactive); in assay [5] (setting [8]), 27% (inactive); in assay [5] (at 50.0 µM), 18.6% (inactive) and 99.5% (active); in assay [6] (setting [7]), 14% (inactive); in assay [6] (setting [8]) it was 24% (inactive); in assay [6] (at 50.0 µM), 24.8% (inactive) and 98.7% (active).

Turning to `NS(=O)(=O)c1ccc(Nc2c3ccccc3nc3c(C(=O)N4CCN(CCO)CC4)cccc23)cc1`, the growth inhibition in assay [1] (setting [7]) is 61% (inactive); in assay [1] (setting [8]) it was 61% (inactive); in assay [1] (at 50.0 µM) it was 38.6% (inactive); in assay [2] (setting [7]), 39% (inactive); in assay [2] (setting [8]) it was 39% (inactive); in assay [2] (at 50.0 µM), 40.7% (inactive). Besides, the growth inhibition in assay [3] (setting [7]) is 60% (inactive); in assay [3] (setting [8]), 60% (inactive); in assay [3] (at 50.0 µM) it was 24.4% (inactive); in assay [4] (setting [7]), 25% (inactive); in assay [4] (setting [8]), 25% (inactive); in assay [4] (at 50.0 µM), 29.9% (inactive). For the same molecule, the growth inhibition in assay [5] (setting [7]) was 32% (inactive); in assay [5] (setting [8]), 32% (inactive); in assay [5] (at 50.0 µM) it was 23.9% (inactive); in assay [6] (setting [7]) it was 30% (inactive); in assay [6] (setting [8]), 30% (inactive); in assay [6] (at 50.0 µM) it was 79.8% (active).

For `CCN(CC)CCOc1ccc2c(C)c(-c3ccccc3)c(=O)oc2c1`, the growth inhibition was 0% (inactive) in assay [1] (setting [7]); 23% (inactive) in assay [1] (setting [8]); 62% (inactive) in assay [1] (at 50.0 µM); -3% (inactive) in assay [2] (setting [7]); 34% (inactive) in assay [2] (setting [8]); 3% (inactive) in assay [2] (at 50.0 µM). The growth inhibition was 10% (inactive) in assay [3] (setting [7]); 38% (inactive) in assay [3] (setting [8]); 34.8% (inactive) in assay [3] (at 50.0 µM); -5% (inactive) in assay [4] (setting [7]); 18% (inactive) in assay [4] (setting [8]); -44.8% (inactive) in assay [4] (at 50.0 µM). Also, the growth inhibition in assay [5] (setting [7]) is -4% (inactive); in assay [5] (setting [8]) it was 27% (inactive); in assay [5] (at 50.0 µM) it was 60.8% (inactive); in assay [6] (setting [7]) it was 2% (inactive); in assay [6] (setting [8]), 30% (inactive); in assay [6] (at 50.0 µM), 21.1% (inactive).

In the case of `COc1ccc(/C=C2\CCCC(CN(C)C)C2=O)cc1` (centres undefined), the growth inhibition in assay [1] (setting [7]) was -1% (inactive); in assay [1] (setting [8]) it was 8% (inactive); in assay [1] (at 50.0 µM), 65.4% (inactive); in assay [2] (setting [7]), -20% (inactive); in assay [2] (setting [8]) it was 13% (inactive); in assay [2] (at 50.0 µM), 78.8% (active). Moreover, the growth inhibition in assay [3] (setting [7]) was -31% (inactive); in assay [3] (setting [8]) it was -3% (inactive); in assay [3] (at 50.0 µM) it was 86.2% (active); in assay [4] (setting [7]), -32% (inactive); in assay [4] (setting [8]), 9% (inactive); in assay [4] (at 50.0 µM), 57.4% (inactive). The growth inhibition in assay [5] (setting [7]) was -48% (inactive); in assay [5] (setting [8]), 23% (inactive); in assay [5] (at 50.0 µM) it was 81.8% (active); in assay [6] (setting [7]) it was -22% (inactive); in assay [6] (setting [8]), 5% (inactive); in assay [6] (at 50.0 µM) it was 84.7% (active).

Turning to `Cc1cc(N)c(S)cc1C`, the growth inhibition in assay [1] (setting [7]) was 6% (inactive) and -2% (inactive); in assay [1] (setting [8]) it was 25% (inactive) and 28% (inactive); in assay [1] (at 50.0 µM), 65.1% (inactive) and 25.8% (inactive); in assay [2] (setting [7]), -8% (inactive) and 0% (inactive); in assay [2] (setting [8]), 25% (inactive) and 31% (inactive); in assay [2] (at 50.0 µM) it was 19.9% (inactive) and 24.2% (inactive). Also, the growth inhibition is 1% (inactive) in assay [3] (setting [7]); 44% (inactive) and 37% (inactive) in assay [3] (setting [8]); 21.3% (inactive) and 50.4% (inactive) in assay [3] (at 50.0 µM); -1% (inactive) and -7% (inactive) in assay [4] (setting [7]); 2% (inactive) and 7% (inactive) in assay [4] (setting [8]); -50% (inactive) and 30.4% (inactive) in assay [4] (at 50.0 µM). Further, the growth inhibition in assay [5] (setting [7]) was -2% (inactive) and 1% (inactive); in assay [5] (setting [8]) it was 59% (inactive) and 47% (inactive); in assay [5] (at 50.0 µM) it was 42.9% (inactive) and 75.5% (active); in assay [6] (setting [7]), 2% (inactive) and -2% (inactive); in assay [6] (setting [8]), 70% (active) and 40% (inactive); in assay [6] (at 50.0 µM), 59.8% (inactive) and 77% (active).

For the molecule `O=C1NC(=O)c2c1cccc2[N+](=O)[O-]`, the growth inhibition in assay [1] (setting [7]) is -7% (inactive); in assay [1] (setting [8]) it was 31% (inactive) and 12% (inactive); in assay [1] (at 50.0 µM), -4.8% (inactive) and 18.4% (inactive); in assay [2] (setting [7]) it was -20% (inactive) and 2% (inactive); in assay [2] (setting [8]) it was 4% (inactive) and 8% (inactive); in assay [2] (at 50.0 µM), -4% (inactive) and 25% (inactive). The growth inhibition in assay [3] (setting [7]) was -2% (inactive) and 0% (inactive); in assay [3] (setting [8]), 0% (inactive) and 8% (inactive); in assay [3] (at 50.0 µM), 9.25% (inactive) and -3.15% (inactive); in assay [4] (setting [7]) it was -5% (inactive) and 0% (inactive); in assay [4] (setting [8]), -6% (inactive) and -5% (inactive); in assay [4] (at 50.0 µM), 45.3% (inactive) and 50.4% (inactive). Further, the growth inhibition in assay [5] (setting [7]) is 37% (inactive) and -2% (inactive); in assay [5] (setting [8]) it was -4% (inactive) and 8% (inactive); in assay [5] (at 50.0 µM), -1.4% (inactive) and 20.1% (inactive); in assay [6] (setting [7]), -4% (inactive) and -3% (inactive); in assay [6] (setting [8]) it was 3% (inactive) and 13% (inactive); in assay [6] (at 50.0 µM), 8.5% (inactive) and 2.2% (inactive).

On to `COC(=O)CSC(=S)N1CCOCC1`, for which the growth inhibition was 2% (inactive) in assay [1] (setting [7]); 6% (inactive) in assay [1] (setting [8]); -6.85% (inactive) in assay [1] (at 50.0 µM); 9% (inactive) in assay [2] (setting [7]); 4% (inactive) in assay [2] (setting [8]); -5.75% (inactive) in assay [2] (at 50.0 µM). For the same molecule, the growth inhibition is 4% (inactive) in assay [3] (setting [7]); 22% (inactive) in assay [3] (setting [8]); -5.3% (inactive) in assay [3] (at 50.0 µM); 7% (inactive) in assay [4] (setting [7]); -4% (inactive) in assay [4] (setting [8]); -38% (inactive) in assay [4] (at 50.0 µM). The growth inhibition in assay [5] (setting [7]) is -3% (inactive); in assay [5] (setting [8]) it was -5% (inactive); in assay [5] (at 50.0 µM) it was -10.1% (inactive); in assay [6] (setting [7]) it was 4% (inactive); in assay [6] (setting [8]), 5% (inactive); in assay [6] (at 50.0 µM), 24.2% (inactive).

In the case of `Cc1cc(=O)[nH]c2ccc(Cc3ccc(N)cc3)cc12`, the growth inhibition in assay [1] (setting [7]) was -3% (inactive); in assay [1] (setting [8]) it was 12% (inactive); in assay [1] (at 50.0 µM), 6.25% (inactive) and 15.6% (inactive); in assay [2] (setting [7]), 9% (inactive); in assay [2] (setting [8]), 22% (inactive); in assay [2] (at 50.0 µM) it was 1.7% (inactive) and 0.45% (inactive). Also, the growth inhibition in assay [3] (setting [7]) was 15% (inactive); in assay [3] (setting [8]), 27% (inactive); in assay [3] (at 50.0 µM), 14.6% (inactive) and 1.2% (inactive); in assay [4] (setting [7]) it was 0% (inactive); in assay [4] (setting [8]), -2% (inactive); in assay [4] (at 50.0 µM), 13.2% (inactive) and 31.4% (inactive). Also, the growth inhibition in assay [5] (setting [7]) is 3% (inactive); in assay [5] (setting [8]) it was 10% (inactive); in assay [5] (at 50.0 µM) it was 19.1% (inactive) and -13.5% (inactive); in assay [6] (setting [7]) it was 21% (inactive); in assay [6] (setting [8]), 22% (inactive); in assay [6] (at 50.0 µM), 11.8% (inactive) and -1% (inactive).
